Paper PMC7862700, “An all-to-all approach to the identification of sequence-specific readers for epigenetic DNA modifications on cytosine”

Columns and labels:
Assay in all cases: DAPPL (digital affinity profiling via proximity ligation, sequencing); 10 mM Tris-HCl pH 7.5, 50 mM NaCl, 1 mM DTT, 4% glycerol, room temperature, 30 min; GST-TFs on glutathione beads, 16-mer random dsDNA library, 0.1% formaldehyde crosslink after washing; high values mean tight binding
Conditions in all cases: protein: recombinant; tags: N-terminal GST; dsDNA, one strand shown
FLI1 = target: T1, FLI1 (Homo sapiens, UniProt Q01543 1-452)
T1 sequence: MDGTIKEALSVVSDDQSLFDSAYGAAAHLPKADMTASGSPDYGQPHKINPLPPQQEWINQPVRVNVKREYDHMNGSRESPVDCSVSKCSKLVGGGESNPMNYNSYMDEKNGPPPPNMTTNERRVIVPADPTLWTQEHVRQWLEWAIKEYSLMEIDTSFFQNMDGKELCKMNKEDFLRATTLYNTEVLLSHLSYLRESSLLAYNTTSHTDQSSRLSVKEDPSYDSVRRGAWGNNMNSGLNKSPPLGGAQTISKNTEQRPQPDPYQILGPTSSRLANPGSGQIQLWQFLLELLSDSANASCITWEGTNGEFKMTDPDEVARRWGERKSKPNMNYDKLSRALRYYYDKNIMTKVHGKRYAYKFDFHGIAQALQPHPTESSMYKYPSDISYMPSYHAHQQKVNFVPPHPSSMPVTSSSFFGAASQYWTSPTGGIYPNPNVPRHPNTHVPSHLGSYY
Method in brief: (§1)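 Human transcription factors fused to GST were expressed in yeast, captured on glutathione beads, given DNA barcodes and pooled with a GST-only negative control. Pools were incubated with 200 nmole of a 16-mer random double-stranded DNA library in Tris/NaCl/DTT/glycerol buffer at room temperature for 30 min. They were then washed, crosslinked with 0.1% formaldehyde, proximity-ligated (BsaI/T4 ligase, 1 h, 37 °C), PCR-amplified and sequenced on an Illumina NextSeq500. Binding signal is each 6-mer's read frequency for a factor divided by its frequency for the GST control.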

ELK1 = target: T2, ELK1 (Homo sapiens, UniProt P19419 1-428)
T2 sequence: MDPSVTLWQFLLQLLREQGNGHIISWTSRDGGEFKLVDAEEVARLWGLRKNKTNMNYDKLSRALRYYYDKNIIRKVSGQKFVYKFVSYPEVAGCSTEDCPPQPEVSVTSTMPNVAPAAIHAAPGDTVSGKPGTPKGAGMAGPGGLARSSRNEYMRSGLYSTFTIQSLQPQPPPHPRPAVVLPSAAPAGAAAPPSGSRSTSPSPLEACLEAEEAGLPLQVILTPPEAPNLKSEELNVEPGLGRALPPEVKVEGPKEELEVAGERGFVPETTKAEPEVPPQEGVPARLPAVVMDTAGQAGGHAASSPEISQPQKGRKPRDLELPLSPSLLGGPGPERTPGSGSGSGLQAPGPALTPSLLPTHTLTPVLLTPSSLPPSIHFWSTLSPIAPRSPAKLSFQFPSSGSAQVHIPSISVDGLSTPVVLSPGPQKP
Method in brief: as §1

GABPA = target: T3, GABPA (Homo sapiens, UniProt Q06546 1-454)
T3 sequence: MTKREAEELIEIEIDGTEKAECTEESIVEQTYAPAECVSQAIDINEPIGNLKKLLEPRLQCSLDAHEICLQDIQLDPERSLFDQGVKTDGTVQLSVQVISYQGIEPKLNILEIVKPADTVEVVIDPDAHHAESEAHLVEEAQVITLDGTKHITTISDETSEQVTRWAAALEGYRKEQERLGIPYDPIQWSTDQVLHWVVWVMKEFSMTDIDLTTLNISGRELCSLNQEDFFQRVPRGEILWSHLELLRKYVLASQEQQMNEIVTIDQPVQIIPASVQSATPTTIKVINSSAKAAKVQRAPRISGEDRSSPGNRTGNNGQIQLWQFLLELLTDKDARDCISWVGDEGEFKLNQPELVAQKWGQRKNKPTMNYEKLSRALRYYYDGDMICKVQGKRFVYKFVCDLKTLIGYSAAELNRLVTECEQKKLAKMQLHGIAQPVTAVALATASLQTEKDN
Method in brief: as §1

ERG = target: T4, ERG (Homo sapiens, UniProt P11308 1-479)
T4 sequence: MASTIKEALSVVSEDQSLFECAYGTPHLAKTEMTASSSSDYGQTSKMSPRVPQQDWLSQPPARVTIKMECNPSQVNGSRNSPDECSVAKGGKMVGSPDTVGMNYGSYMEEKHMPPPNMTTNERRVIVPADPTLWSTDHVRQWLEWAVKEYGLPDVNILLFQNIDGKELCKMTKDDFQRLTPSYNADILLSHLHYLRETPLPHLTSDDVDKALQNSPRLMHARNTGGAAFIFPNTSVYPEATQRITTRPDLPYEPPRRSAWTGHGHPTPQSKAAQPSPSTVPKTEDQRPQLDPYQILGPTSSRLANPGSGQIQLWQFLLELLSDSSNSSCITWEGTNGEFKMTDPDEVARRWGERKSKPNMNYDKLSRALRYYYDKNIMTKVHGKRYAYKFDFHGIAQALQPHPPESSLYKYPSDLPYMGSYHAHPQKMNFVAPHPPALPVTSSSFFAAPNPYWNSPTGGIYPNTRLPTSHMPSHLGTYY
Method in brief: as §1

ELF1 = ELF1 (Homo sapiens, UniProt P32519 1-619)
Method in brief: as §1

EHF = target: T5, EHF (Homo sapiens, UniProt Q9NZC4 1-300)
T5 sequence: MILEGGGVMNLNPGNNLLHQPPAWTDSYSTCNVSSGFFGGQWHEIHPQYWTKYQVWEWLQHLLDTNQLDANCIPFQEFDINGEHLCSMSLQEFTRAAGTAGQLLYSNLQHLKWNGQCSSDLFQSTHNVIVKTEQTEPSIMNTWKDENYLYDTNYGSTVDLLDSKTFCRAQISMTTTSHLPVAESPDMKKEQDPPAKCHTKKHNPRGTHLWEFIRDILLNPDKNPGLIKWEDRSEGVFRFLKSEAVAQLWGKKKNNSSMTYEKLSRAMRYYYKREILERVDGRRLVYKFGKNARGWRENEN
Method in brief: as §1

SPI1 = SPI1 (Homo sapiens, UniProt P17947 1-270)
Method in brief: as §1

SPIB = SPIB (Homo sapiens, UniProt Q01892 1-262)
Method in brief: as §1

ELK3 = target: T6, ELK3 (Homo sapiens, UniProt P41970 1-407)
T6 sequence: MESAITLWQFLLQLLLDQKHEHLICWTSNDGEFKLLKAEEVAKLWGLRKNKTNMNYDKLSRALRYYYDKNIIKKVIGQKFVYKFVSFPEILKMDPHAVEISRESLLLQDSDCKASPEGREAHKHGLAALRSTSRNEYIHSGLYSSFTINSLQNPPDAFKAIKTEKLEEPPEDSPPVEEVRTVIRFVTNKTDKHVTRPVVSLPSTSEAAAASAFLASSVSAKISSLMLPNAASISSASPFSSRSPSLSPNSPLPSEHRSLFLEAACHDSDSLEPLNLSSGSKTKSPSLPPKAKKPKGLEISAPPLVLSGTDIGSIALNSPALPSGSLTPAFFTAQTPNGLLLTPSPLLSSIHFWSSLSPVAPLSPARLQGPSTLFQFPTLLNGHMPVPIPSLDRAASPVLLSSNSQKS
Method in brief: as §1

FEV = target: T7, FEV (Homo sapiens, UniProt Q99581 1-238)
T7 sequence: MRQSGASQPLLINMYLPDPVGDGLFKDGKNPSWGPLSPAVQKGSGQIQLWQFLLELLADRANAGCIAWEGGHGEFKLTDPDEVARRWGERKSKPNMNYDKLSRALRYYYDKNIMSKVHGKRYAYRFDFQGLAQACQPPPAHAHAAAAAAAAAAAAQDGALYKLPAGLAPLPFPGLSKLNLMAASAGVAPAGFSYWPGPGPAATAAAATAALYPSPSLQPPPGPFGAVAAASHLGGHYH
Method in brief: as §1

ETV5 = ETV5 (Homo sapiens, UniProt P41161 1-510)
Method in brief: as §1

SPIC = target: T8, SPIC (Homo sapiens, UniProt Q8N5J4 1-248)
T8 sequence: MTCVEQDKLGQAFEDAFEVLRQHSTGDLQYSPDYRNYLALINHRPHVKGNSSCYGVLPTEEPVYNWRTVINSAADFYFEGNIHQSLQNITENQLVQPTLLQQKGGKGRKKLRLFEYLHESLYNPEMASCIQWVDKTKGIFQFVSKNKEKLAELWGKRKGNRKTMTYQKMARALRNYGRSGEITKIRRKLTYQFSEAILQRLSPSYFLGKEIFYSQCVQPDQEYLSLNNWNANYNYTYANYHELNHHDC
Method in brief: as §1

ELF4 = ELF4 (Homo sapiens, UniProt Q99607 1-663)
Method in brief: as §1

ELK4 = target: T9, ELK4 (Homo sapiens, UniProt P28324-2 1-405)
T9 sequence: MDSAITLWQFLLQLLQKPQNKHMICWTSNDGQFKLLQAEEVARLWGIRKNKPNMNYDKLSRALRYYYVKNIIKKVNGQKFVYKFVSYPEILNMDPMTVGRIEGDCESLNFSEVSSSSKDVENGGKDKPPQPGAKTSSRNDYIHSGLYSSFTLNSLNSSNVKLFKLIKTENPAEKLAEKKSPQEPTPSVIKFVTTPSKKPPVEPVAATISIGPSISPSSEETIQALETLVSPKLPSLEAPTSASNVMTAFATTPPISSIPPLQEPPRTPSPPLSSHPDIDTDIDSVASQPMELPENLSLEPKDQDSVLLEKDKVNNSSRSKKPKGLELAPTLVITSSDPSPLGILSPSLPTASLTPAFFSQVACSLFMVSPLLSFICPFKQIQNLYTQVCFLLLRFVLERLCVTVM
Method in brief: as §1

ETV2 = target: T10, ETV2 (Homo sapiens, UniProt O00321 1-342)
T10 sequence: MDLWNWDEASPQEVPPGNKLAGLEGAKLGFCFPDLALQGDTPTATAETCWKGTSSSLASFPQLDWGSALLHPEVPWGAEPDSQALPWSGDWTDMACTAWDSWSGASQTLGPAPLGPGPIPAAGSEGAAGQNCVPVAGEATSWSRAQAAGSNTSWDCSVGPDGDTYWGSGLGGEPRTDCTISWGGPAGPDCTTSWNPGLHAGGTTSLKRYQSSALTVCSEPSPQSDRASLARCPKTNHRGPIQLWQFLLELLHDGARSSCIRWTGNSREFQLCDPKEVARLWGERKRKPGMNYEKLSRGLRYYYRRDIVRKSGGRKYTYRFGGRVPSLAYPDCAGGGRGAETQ
Method in brief: as §1

ELF3 = target: T11, ELF3 (Homo sapiens, UniProt P78545 1-371)
T11 sequence: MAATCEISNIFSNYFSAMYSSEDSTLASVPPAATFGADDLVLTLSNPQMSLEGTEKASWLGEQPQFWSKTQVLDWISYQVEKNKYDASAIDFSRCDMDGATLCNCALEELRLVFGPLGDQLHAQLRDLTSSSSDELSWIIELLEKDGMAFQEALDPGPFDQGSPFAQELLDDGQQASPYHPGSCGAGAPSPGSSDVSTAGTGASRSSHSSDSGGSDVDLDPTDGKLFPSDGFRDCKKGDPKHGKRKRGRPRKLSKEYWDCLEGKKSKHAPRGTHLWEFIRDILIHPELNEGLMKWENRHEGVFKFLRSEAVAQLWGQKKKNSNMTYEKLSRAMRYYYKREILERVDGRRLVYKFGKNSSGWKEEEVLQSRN
Method in brief: as §1

ETV1 = ETV1 (Homo sapiens, UniProt P50549 1-477)
Method in brief: as §1

Chain of ELF1 (P32519 whole entry): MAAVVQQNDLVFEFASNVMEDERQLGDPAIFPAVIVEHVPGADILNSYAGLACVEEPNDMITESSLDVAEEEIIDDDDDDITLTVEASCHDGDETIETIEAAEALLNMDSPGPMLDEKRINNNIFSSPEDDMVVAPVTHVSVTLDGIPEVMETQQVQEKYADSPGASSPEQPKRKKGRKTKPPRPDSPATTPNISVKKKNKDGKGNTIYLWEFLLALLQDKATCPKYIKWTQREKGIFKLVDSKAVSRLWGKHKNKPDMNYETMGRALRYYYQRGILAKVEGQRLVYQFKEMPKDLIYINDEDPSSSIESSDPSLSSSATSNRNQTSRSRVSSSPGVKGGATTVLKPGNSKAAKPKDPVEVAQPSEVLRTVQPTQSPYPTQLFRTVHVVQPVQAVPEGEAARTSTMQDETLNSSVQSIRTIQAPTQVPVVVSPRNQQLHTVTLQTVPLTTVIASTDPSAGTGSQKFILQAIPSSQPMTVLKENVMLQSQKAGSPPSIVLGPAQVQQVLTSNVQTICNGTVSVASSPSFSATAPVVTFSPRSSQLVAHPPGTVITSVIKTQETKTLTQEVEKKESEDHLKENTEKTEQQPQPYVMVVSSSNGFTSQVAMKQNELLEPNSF
Chain of ETV5 (P41161 whole entry): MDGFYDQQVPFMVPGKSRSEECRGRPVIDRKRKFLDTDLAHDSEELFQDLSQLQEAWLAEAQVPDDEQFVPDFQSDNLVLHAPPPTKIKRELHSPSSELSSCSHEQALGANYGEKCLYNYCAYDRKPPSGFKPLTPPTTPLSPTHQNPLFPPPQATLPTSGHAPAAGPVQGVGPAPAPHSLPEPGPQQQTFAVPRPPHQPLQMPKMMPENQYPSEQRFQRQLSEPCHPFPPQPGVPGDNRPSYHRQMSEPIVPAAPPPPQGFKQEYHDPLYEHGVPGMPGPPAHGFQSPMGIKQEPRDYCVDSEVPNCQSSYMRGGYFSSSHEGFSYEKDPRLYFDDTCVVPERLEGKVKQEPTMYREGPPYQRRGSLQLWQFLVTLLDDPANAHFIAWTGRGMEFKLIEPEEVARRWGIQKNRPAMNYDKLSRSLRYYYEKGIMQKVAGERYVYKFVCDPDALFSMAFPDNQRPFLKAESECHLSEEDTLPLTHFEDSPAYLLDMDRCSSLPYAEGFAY
Chain of ELF4 (Q99607 whole entry): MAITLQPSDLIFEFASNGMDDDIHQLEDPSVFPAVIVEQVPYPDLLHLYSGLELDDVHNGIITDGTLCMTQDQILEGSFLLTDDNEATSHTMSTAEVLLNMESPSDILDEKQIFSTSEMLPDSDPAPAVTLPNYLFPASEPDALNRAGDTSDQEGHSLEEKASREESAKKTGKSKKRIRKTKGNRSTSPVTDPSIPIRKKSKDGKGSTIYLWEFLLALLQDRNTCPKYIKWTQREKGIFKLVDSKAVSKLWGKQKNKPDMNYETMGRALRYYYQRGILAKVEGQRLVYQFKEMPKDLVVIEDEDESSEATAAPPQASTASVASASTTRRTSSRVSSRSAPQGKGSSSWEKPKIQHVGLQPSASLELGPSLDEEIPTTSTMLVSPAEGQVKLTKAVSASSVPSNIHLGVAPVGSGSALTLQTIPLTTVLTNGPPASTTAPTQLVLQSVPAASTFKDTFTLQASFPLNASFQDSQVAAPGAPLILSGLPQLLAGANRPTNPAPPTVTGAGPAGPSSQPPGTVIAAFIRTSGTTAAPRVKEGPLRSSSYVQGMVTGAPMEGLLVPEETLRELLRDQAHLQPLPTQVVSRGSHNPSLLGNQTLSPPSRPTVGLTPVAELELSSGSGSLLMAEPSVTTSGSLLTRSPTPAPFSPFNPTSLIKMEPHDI
Chain of SPIB (Q01892 whole entry): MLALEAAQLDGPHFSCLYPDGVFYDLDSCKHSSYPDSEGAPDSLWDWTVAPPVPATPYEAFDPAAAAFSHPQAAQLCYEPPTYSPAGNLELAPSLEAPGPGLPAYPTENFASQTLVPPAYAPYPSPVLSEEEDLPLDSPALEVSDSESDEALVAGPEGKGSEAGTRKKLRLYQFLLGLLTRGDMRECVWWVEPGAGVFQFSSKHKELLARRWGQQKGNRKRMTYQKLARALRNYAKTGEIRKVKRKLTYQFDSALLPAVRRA
Chain of ETV1 (P50549 whole entry): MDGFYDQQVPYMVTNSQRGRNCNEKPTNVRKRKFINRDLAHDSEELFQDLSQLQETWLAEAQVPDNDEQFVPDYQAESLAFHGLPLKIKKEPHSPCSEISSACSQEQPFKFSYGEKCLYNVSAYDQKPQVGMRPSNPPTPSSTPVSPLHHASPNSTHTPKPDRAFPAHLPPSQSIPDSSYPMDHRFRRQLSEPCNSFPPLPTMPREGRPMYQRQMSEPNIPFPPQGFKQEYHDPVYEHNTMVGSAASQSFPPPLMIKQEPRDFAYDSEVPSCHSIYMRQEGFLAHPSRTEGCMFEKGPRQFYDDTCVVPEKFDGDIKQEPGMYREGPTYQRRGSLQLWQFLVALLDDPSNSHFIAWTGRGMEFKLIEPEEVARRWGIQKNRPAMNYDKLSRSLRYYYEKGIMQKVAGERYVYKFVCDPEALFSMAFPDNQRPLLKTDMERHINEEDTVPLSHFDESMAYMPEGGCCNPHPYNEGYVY

TGTCAC was tested, and the binding signal (FLI1) was 1.15 fold enrichment (6-mer frequency, TF over GST control), the binding signal (ELK1) was 1.11 fold enrichment (6-mer frequency, TF over GST control) and the binding signal (GABPA) was 1.22 fold enrichment (6-mer frequency, TF over GST control). The binding signal (ERG) was 1.11 fold enrichment (6-mer frequency, TF over GST control), the binding signal (ELF1) was 1.23 fold enrichment (6-mer frequency, TF over GST control) and the binding signal (EHF) was 1.22 fold enrichment (6-mer frequency, TF over GST control). For the same sequence, the binding signal (SPI1) was 1.21 fold enrichment (6-mer frequency, TF over GST control), the binding signal (SPIB) was 1.31 fold enrichment (6-mer frequency, TF over GST control) and the binding signal (ELK3) was 1.2 fold enrichment (6-mer frequency, TF over GST control). The binding signal (FEV) was 1.2 fold enrichment (6-mer frequency, TF over GST control), the binding signal (ETV5) was 1.15 fold enrichment (6-mer frequency, TF over GST control) and the binding signal (SPIC) was 1.31 fold enrichment (6-mer frequency, TF over GST control). The binding signal (ELF4) was 1.22 fold enrichment (6-mer frequency, TF over GST control), the binding signal (ELK4) was 1.25 fold enrichment (6-mer frequency, TF over GST control) and the binding signal (ETV2) was 1.24 fold enrichment (6-mer frequency, TF over GST control). For the same sequence, the binding signal (ELF3) was 1.2 fold enrichment (6-mer frequency, TF over GST control) and the binding signal (ETV1) was 1.18 fold enrichment (6-mer frequency, TF over GST control).
